Screening results from PubChem.
Tau fluor cs = counter-screen for tau fibril formation inhibitors. Potency, µM (highest dose often 57.7 µM), for the others: top-dose activity change, negative = decrease. actives 0.93% (n = 280,000). tau K18 P301L Alexa594 fluorescence, heparin fibrillization. AID 1463; further: nearly all actives have a fitted effect of over 55% in size
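Human K18 P301L tau (15 uM unlabeled plus 0.24 uM Alexa 594-labeled, final) in 100 mM sodium acetate pH 7 was mixed with compound and 20 uM heparin and incubated 6 hr at 37 C.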
ALDH1A1 block = inhibitors of human aldehyde dehydrogenase 1A1. P00352. Purified ALDH1A1, NADH fluorescence, propionaldehyde substrate. Potency, µM (series often up to 75.3 µM), without a hit: at the highest dose activity, negative = inhibition, usual class: inhibitors. actives 7.3% (n = 220,000); active means well fitted inhibition curve with a large enough effect, not every such curve was filed as active; inconclusive means small, poorly fitted or top-dose-only effect, or another doubt; inactive means no such curve, though single readings can be large or run the other way;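 further: plate controls were no enzyme wells and a reference inhibitor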
Target sequence (P00352 whole entry, looked up): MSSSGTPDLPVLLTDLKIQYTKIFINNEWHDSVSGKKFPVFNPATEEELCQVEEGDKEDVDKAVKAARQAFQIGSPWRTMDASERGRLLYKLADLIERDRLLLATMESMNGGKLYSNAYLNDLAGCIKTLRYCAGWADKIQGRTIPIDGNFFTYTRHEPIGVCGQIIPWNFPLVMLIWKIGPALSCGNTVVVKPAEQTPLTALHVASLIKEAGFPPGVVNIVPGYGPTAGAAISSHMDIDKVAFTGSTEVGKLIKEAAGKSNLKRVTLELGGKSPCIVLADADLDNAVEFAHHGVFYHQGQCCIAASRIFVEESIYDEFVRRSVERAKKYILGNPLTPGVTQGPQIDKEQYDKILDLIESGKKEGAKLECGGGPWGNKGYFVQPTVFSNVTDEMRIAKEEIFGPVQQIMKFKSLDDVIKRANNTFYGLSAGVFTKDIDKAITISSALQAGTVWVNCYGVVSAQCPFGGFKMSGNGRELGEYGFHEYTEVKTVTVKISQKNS
HPGD inh = blocks human HPGD enzyme activity; P15428; purified HPGD, NADH fluorescence kinetic, PGE2 substrate; Potency, µM, for the others: at the top dose activity change, negative = inhibition, usual class: inhibitors; actives 4.3% (n = 150,000); AID 894; active means well fitted inhibition curve with a large enough effect, not every such curve was filed as active; inconclusive means small, poorly fitted or top-dose-only effect, or another doubt; inactive means no such curve, though single readings can be large or run the other way
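20 nM HPGD preincubated 15 min at room temperature with compound in 50 mM Tris-HCl pH 8, 0.01% Tween 20. Started with 1 mM NAD+ and 30 uM prostaglandin E2; NADH fluorescence (360/450 nm) read 5 times over 30-s intervals, last minus first.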
NPSR antagonist = neuropeptide S receptor (human) antagonism, cAMP; Q6W5P4; CHO-NPSR cells, cAMP TR-FRET, antagonist mode; Potency, µM (top dose mostly 38.3 µM), for the others: at the highest dose activity change, negative = inhibition, hits mostly inhibitors; actives 1% (n = 220,000); further: nearly all actives have a fitted effect of over 50% in size
Tau ThT inhib = tau fibrillization inhibition (ThT binding); recombinant tau K18 P301L (four-repeat tau fragment), heparin-induced fibrillization, ThT fluorescence; actives 2.1% (n = 270,000); Potency, µM (series often up to 57.4 µM), inactives show at the top dose activity, negative = inhibition, actives largely listed as inhibitors; AID 1460; further: nearly all actives have a fitted effect of over 55% in size
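Heparin-induced fibrillization of the P301L-mutant K18 repeat-domain fragment of human tau was followed by ThT binding in quantitative high-throughput format.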
Tau fibril FP = blocks human tau fibril formation measured by polarization; P10636; K18 P301L tau heparin fibrillization, Alexa594 FP, 6 h; Potency, µM (doses to about 57.7 µM), inactives show at the top dose activity, negative = inhibition, usual class: inhibitors; actives 0.39% (n = 280,000); AID 1468; further: nearly all actives have a fitted effect of over 55% in size
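Read-out: fluorescence polarization of Alexa 594-labeled tau (0.24 uM), 555 nm excitation, 632 nm emission. Mixtures held 15 uM unlabeled K18 P301L, compound and 20 uM heparin, pH 7 acetate buffer, incubated 6 hr at 37 C.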
* = called active by the depositor; u = inconclusive; x = no result given; [ ] = another dose, or the depositor's remark. A selection: hits, their analogues and other compounds. The true share with any hit is near 9.5%. Unless noted, the call rests on the fitted dose curve; in most records, active means well fitted curve in the direction sought with a large enough effect; inconclusive means small, poorly fitted or top-dose-only effect, or another doubt; inactive means no such curve, though single readings can be large; an effect the other way counts as inactive or inconclusive. Unless noted, on the % scale 0 is the no-effect control and ±100 the full control effect; potency means the concentration at half of the fitted maximal effect.

SMILES | Tau fluor cs | ALDH1A1 block | HPGD inh | NPSR antagonist | Tau ThT inhib | Tau fibril FP
CC(=O)/C(=N/Nc1cccc(Cl)c1)Sc1nnc(C(O)c2ccccc2)n1-c1ccccc1 (stereo unspecified) | -10.6% | 12.5% | -13.1% | -10.8% | -11.0% | 0.5%
CN(Cc1ccc(-n2cccn2)cc1)C(=O)c1cnn2c1NC(c1ccco1)CC2C(F)(F)F (stereo unspecified) | 4.8% | 7.94µM* | -26.3% | u | 6.3% | 0.0%
O=C1c2ccccc2-c2cccc(C(=O)N3CCCCC3)c21 | -10.4% | x | x | -9.7% | -6.7% | -5.0%
COc1ccc(NC(=O)O/N=C2/CCCc3ccc(OC)cc32)cc1 | u | -6.0% | x | -13.7%[46.1 µM] | 14.1µM* | u
CCOc1cccc(-c2cc(C(=O)N3N=C(C)CC3(O)C(F)F)c3ccccc3n2)c1 (stereo unspecified) | u | -5.2% | x | u | -11.5% | -5.0%
Cc1cccc(N2C(=O)CN(Cc3sccc3C)C2=S)c1 | 8.0% | -0.8% | 14.1µM* | -5.8% | 5.3% | 3.3%
Nc1c(C(=O)NCCc2ccccc2)nnn1CC(=O)Nc1ccc(Cl)cc1 | -5.2% | x | x | x | 1.8% | -8.5%
CC(C)N(C(=O)CSc1nnc(-c2cc3ccccc3cc2O)n1Cc1ccco1)C(C)C | -23.4% | -5.9% | -19.9% | -23.5%[46.1 µM] | u | -3.3%
CCCNc1sc(S(=O)(=O)CCC)nc1S(=O)(=O)c1ccc(C)cc1 | -14.4% | 10µM* | x | -18.1% | -3.5% | 10.1%
CCOC(=O)c1ccc(NC(=S)N(CCCN2CCCC(C)C2)Cc2ccco2)cc1 (stereo unspecified) | -5.1% | -2.0% | -15.8% | 9.8% | -2.6% | 0.1%
O=C(c1cccs1)N(Cc1cccnc1)c1nc2ccc(F)cc2s1 | u | x | x | x | -17.2% | -14.8%
N#Cc1c(NC(=O)C2CC(c3ccccc3Cl)=NO2)sc2c1CCC2 (stereo unspecified) | -21.8% | u | u | -10.1%[46.1 µM] | -13.3% | -2.3%
O=C(NC(=S)Nc1ccc2ncccc2c1)c1ccccc1 | -0.1% | 3.55µM* | x | -14.8% | -7.5% | 4.2%
Cc1ccc2nc(C)/c(=N\O)c(C)nc2c1 | -13.0% | 8.9% | -8.6% | -0.4%[46.1 µM] | u | -1.4%
O=C(N/N=C1\CC2CC=CC12)c1ccc(O)cc1 (stereo unspecified) | -7.9% | u | x | 4.1% | -8.5% | u
CC1(C)CC2CC(C)(CN2/C=N/c2sc3c(c2C#N)CC(C)(C)NC3(C)C)C1 (stereo unspecified) | -14.7% | x | x | u | -5.4% | 1.9%
COC(=O)C1=C(CS(=O)(=O)c2cc(Cl)ccc2OC)NC(=O)NC1c1ccccc1 (stereo unspecified) | 0.2% | x | x | x | 2.4% | -3.4%
O=C(NCc1cccnc1)c1ccc2c(c1)OCO2 | -4.7% | 1.5% | -14.7% | -12.6%[46.1 µM] | -5.5% | 3.8%
COC(=O)c1ccc(COC(=O)c2ccc(N(C)C)cc2)cc1 | -17.4% | 25.1µM* | u | -26.4%[46.1 µM] | -8.8% | 2.1%
O=C(NC(=S)Nc1ccc2[nH]ncc2c1)c1ccccc1 | -18.8% | 10µM* | u | -17.6%[46.1 µM] | u | -3.0%
CC(=O)c1ccc(NS(=O)(=O)c2ccc(C(C)(C)C)cc2)cc1 | u | 12.6µM* | x | 18.9% | -16.9% | -12.9%
CCCn1c(=S)[nH]c2ccccc2c1=O | -14.2% | 2.3% | x | -5.9% | -3.9% | 1.0%
O=C(NCCSc1c[nH]c2ccccc12)c1ccc(Cl)cc1 | 20µM*[quencher] | x | x | x | u | -2.9%
CCOC(=O)c1c(NC(=S)Nc2ccc(F)cc2)sc2c1CCC2 | u | -11.5% | 0.9% | 12.2%[46.1 µM] | -8.6% | -4.7%
Cc1c(C(=O)N2CCN(Cc3ccccc3)CC2)sc2ncnc(N3CCOCC3)c12 | -7.6% | 25.1µM* | -20.3% | -14.4%[46.1 µM] | -13.0% | 1.2%
